Results on 40 molecules are retold here after the supplement of paper PMC9023506.

Counter-ions that a name gives are not always drawn.

This assay has as its system Danio rerio larvae (5 dpf). In words: optomotor response to fast red moving lines, difference vs DMSO (percentage points (treated minus DMSO)); higher = more of the behaviour than the DMSO vehicle control. The following applies: 10 µM; exposure time: 3 h pre-incubation + 3 h imaging. The procedure:
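5-dpf wild-type zebrafish larvae were imaged in 96-well plates. They were treated with 190 Tocris FDA-approved drugs at 10 µM (1 µl/ml DMSO) for 3 h before and 3 h during imaging at 28.5 °C, 48 larvae per drug. Automated image analysis gave % time moving and optomotor responses. Values are drug group mean minus DMSO vehicle mean (n=844), in percentage points, for 10 behaviours.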
In the case of `CC1CNc2c(cccc2S(=O)(=O)N[C@@H](CCCNC(=N)N)C(=O)N2CC[C@@H](C)C[C@@H]2C(=O)O)C1` (stereo not given in full) [Argatroban], the optomotor response is -3.36.
Turning to `N#C[C@@H]1C[C@@H]2C[C@@H]2N1C(=O)[C@@H](N)C12CC3CC(CC(O)(C3)C1)C2` [Saxagliptin hydrochloride], the optomotor response was -7.58.
In the case of `CCCN(CCC)S(=O)(=O)c1ccc(C(=O)O)cc1` [Probenecid], the optomotor response is -11.6.
As for `Nc1ncn([C@@H]2O[C@H](CO)[C@@H](O)[C@H]2O)c(=O)n1` [5-Azacytidine], the optomotor response turned out to be 1.5.
For the molecule `CN[C@H]1CC[C@@H](c2ccc(Cl)c(Cl)c2)c2ccccc21` [Sertraline hydrochloride], the optomotor response is -8.12.
With `OC(c1cc(C(F)(F)F)nc2c(C(F)(F)F)cccc12)C1CCCCN1` (stereo not given) [Mefloquine hydrochloride] the figure was -3.95.
For the molecule `CC#C[C@]1(O)CC[C@H]2[C@@H]3CCC4=CC(=O)CCC4=C3[C@@H](c3ccc(N(C)C)cc3)C[C@@]21C` [Mifepristone], the optomotor response is -1.97.
`COc1cc2nc(N3CCN(C(=O)c4ccco4)CC3)nc(N)c2cc1OC` [Prazosin hydrochloride]: the optomotor response came to 3.73.
With `Nc1nc(Cl)nc2c1ncn2[C@@H]1O[C@H](CO)[C@@H](O)[C@@H]1F` [Clofarabine] the figure was -10.5.
Consider `CN1CCC[C@@H]1CCO[C@](C)(c1ccccc1)c1ccc(Cl)cc1` [Clemastine fumarate], for which the optomotor response amounted to 13.4.
As for `CC(C)[C@H]1CC[C@H](C(=O)N[C@H](Cc2ccccc2)C(=O)O)CC1` [Nateglinide], the optomotor response is -0.789.
The value for `NC(=O)N1c2ccccc2C=Cc2ccccc21` [Carbamazepine] was -9.08; that for `CCCCC1=NC2(CCCC2)C(=O)N1Cc1ccc(-c2ccccc2-c2nnn[nH]2)cc1` [Irbesartan] was -14.6; that for `CN(C)CC/C=C1/c2ccccc2COc2ccc(CC(=O)O)cc21` [Olopatadine hydrochloride] was 5.8.
Turning to `COc1ccccc1OCC(O)CN1CCN(CC(=O)Nc2c(C)cccc2C)CC1` (stereo not given) [Ranolazine dihydrochloride], the optomotor response was found to be 9.26.
Turning to `COc1cccc2c1C(=O)c1c(O)c3c(c(O)c1C2=O)C[C@@](O)(C(=O)CO)C[C@@H]3O[C@H]1C[C@H](N)[C@H](O)[C@H](C)O1` [Doxorubicin hydrochloride], the optomotor response amounted to 6.53.
With `CN(CCOc1ccc(NS(C)(=O)=O)cc1)CCc1ccc(NS(C)(=O)=O)cc1` [Dofetilide] the figure was 2.79; with `O=C1CCc2cc(OCCCCc3nnnn3C3CCCCC3)ccc2N1` [Cilostazol], -1.51.
With `CC[C@H]1OC(=O)[C@H](C)[C@@H](O[C@H]2C[C@@](C)(OC)[C@@H](O)[C@H](C)O2)[C@H](C)[C@@H](O[C@@H]2O[C@H](C)C[C@H](N(C)C)[C@H]2O)[C@](C)(O)C[C@@H](C)CN(C)[C@H](C)[C@@H](O)[C@]1(C)O` [Azithromycin], the optomotor response is -9.96.
The value for `COc1cc([C@@H]2c3cc4c(cc3[C@@H](O[C@@H]3O[C@@H]5CO[C@@H](C)O[C@H]5[C@H](O)[C@H]3O)[C@H]3COC(=O)[C@H]23)OCO4)cc(OC)c1O` [Etoposide] was -4.84; that for `CC(C)CN(C[C@@H](O)[C@H](Cc1ccccc1)NC(=O)O[C@H]1CO[C@H]2OCC[C@H]21)S(=O)(=O)c1ccc(N)cc1` [Darunavir] was 1.68; that for `COc1c(C)c2c(c(O)c1C/C=C(\C)CCC(=O)O)C(=O)OC2` [Mycophenolic acid] was 10.7.
With `CC(C)OC(=O)C(C)(C)Oc1ccc(C(=O)c2ccc(Cl)cc2)cc1` [Fenofibrate] the figure was 19.2.
`Cc1ccc(-c2cc(C(F)(F)F)nn2-c2ccc(S(N)(=O)=O)cc2)cc1` [Celecoxib]: the optomotor response was -11.4.
Take `N#Cc1ccc2[nH]cc(CCCCN3CCN(c4ccc5oc(C(N)=O)cc5c4)CC3)c2c1` [Vilazodone hydrochloride]: the optomotor response was -38.2.
As for `Nc1nc(NC2CC2)c2ncn([C@H]3C=C[C@@H](CO)C3)c2n1` [Abacavir hemisulfate], the optomotor response was -1.18.
`COCCc1ccc(OCC(O)CNC(C)C)cc1` (stereo not given) [Metoprolol tartrate]: the optomotor response is -7.77.
In the case of `C[C@]12CCC(=O)C=C1CC[C@@H]1[C@@H]2[C@@H](O)C[C@@]2(C)[C@H]1CC[C@]2(O)C(=O)CO` [Hydrocortisone], the optomotor response was -1.8.
For the molecule `CC(=O)S[C@@H]1CC2=CC(=O)CC[C@]2(C)[C@H]2CC[C@@]3(C)[C@@H](CC[C@@]34CCC(=O)O4)[C@H]12` [Spironolactone], the optomotor response was -11.3.
The value for `CC1=Nc2ccc(Cl)cc2S(=O)(=O)N1` [Diazoxide] was -1.95; that for `CC(C)(C(=O)c1cccnc1)c1cccnc1` [Metyrapone] was -11.5; that for `COc1cc2ncnc(Nc3ccc(F)c(Cl)c3)c2cc1OCCCN1CCOCC1` [Iressa] was 8.7.
As to `COc1ccc(C[C@@H](C)NC[C@H](O)c2ccc(O)c(NC=O)c2)cc1` [Arformoterol tartrate], the optomotor response was -17.7.
In the case of `Nc1ncn([C@H]2C[C@H](O)[C@@H](CO)O2)c(=O)n1` [Decitabine], the optomotor response was found to be 1.67.
Regarding `CN/C(=N\CCSCc1nc[nH]c1C)NC#N` [Cimetidine], the optomotor response is -7.27.
The value for `CCCCc1nc(Cl)c(CO)n1Cc1ccc(-c2ccccc2-c2nnn[nH]2)cc1` [Losartan potassium] was -3.43; that for `CCCc1nc2c(C)cc(-c3nc4ccccc4n3C)cc2n1Cc1ccc(-c2ccccc2C(=O)O)cc1` [Telmisartan] was 7.51; that for `OCCN(CCO)c1nc(N2CCCCC2)c2nc(N(CCO)CCO)nc(N3CCCCC3)c2n1` [Dipyridamole] was 7.3.
Take `CC(C)n1c(/C=C/C(O)CC(O)CC(=O)O)c(-c2ccc(F)cc2)c2ccccc21` (stereo not given) [Fluvastatin sodium]: the optomotor response was -5.56.
Regarding `Cc1cc(C2CCCCC2)n(O)c(=O)c1` [Ciclopirox], the optomotor response worked out at 3.21.
